From PubChem BioAssay (Tox21) come the findings set out here.

The structures appear in SMILES notation. Several values for one entry are separate records, joined by “and”; a condition that tells them apart may be missing. Identical values can stand only once. Activity calls are given as the source filed them. Entries that show only a call come without a potency. Calls come from the whole dose curve.
Potency is the fitted concentration of half-maximal effect.

The target in this test is Acetylcholinesterase (Homo sapiens) (UniProt P22303). Description: Acetylcholinesterase (AChE) small molecule antagonists: enzyme-based qHTS assay (AID 1347397). Note: nearly all actives have a fitted effect of over 55% in size. Conditions: Potency: AChE enzyme activity inhibition; outcome: AChE enzyme activity inhibition; series mostly up to 115 µM. A digest of the protocol: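 Enzyme inhibition was scored from DTNB-detected thiocholine formed by recombinant human AChE acting on acetylthiocholine. The 30 min compound preincubation and 10 min substrate reaction were both run at room temperature, with DMSO as vehicle control.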
Sequence of Acetylcholinesterase (Homo sapiens) (P22303 whole entry, looked up): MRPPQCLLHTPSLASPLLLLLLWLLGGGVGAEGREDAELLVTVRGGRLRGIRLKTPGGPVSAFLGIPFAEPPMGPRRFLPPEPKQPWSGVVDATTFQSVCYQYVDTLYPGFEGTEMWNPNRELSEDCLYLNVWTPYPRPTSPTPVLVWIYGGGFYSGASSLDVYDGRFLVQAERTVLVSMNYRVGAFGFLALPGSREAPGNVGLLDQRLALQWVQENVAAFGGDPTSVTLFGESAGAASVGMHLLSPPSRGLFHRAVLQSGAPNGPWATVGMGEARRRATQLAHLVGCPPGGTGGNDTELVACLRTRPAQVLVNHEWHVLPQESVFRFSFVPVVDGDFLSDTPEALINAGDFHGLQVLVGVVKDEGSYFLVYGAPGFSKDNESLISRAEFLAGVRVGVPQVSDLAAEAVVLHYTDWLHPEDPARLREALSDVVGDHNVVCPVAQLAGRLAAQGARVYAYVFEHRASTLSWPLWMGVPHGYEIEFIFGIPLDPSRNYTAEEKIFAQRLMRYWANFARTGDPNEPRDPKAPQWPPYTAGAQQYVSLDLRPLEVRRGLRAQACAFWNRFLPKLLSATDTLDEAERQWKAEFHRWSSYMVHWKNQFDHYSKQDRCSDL
Regarding `CCOC(=O)C1CC(=O)C(=C(O)C2CC2)C(=O)C1` (centres undefined), the Potency result is “inactive”.

For the compound `Nc1cccc2c(=O)[nH][nH]c(=O)c12`, the Potency entry is “inactive”.

On to `OCC(F)(F)F`, for which the Potency result is “inactive”.

For `O=S1OCCO1`, the Potency entry is “inactive”. For the compound `CCCCCCCCCCCCS(=O)(=O)Cl`, the activity change, negative = inhibition is 0.136% [at 23.6 µM] (inactive). Take `CCCCCCCCCCCC[N+](C)(C)CCCCCCCCCCCC`: the Potency is 28.3 µM (active). For `O=C(CO)[C@@H](O)[C@H](O)[C@@H](O)CO`, the Potency result is “inactive”. Same read-out and setting: the same measure for `CC(=O)Oc1ccc(C(c2ccc(OC(C)=O)cc2)c2ccccn2)cc1`: “inactive”; for `CS(=O)(=O)c1ccc([C@@H](C[C@H]2CCC(=O)C2)C(=O)Nc2cnccn2)cc1Cl`: “inactive”.

Take `OCCC1CCCCN1` (centres undefined): the Potency result is “inactive”.

Turning to `C=CCN(CC=C)CC=C`, the Potency entry is “inactive”. For `CCCCCCCCCCCCCC[P+](CCCC)(CCCC)CCCC`, the Potency is 31.6 µM (active) and 39.9 µM (active).

As for `NC(N)=NN=C(/C=C/c1ccc([N+](=O)[O-])o1)/C=C/c1ccc([N+](=O)[O-])o1`, the Potency entry is “inactive”. Take `CCCCCCCC(=O)N(C)C`: the Potency result was “inactive”. As to `CC(C)CCCC(C)NCCC(C)C` (centres undefined), the Potency result was “inactive”. As to `CC[N+](CC)(CC)CCOc1ccc(/C=C/c2ccccc2)cc1`, the Potency entry is “inactive”. Take `CC(=O)OCCC(C)CC(C)(C)C` (centres undefined): the Potency entry was “inactive”. As for `CCCOC(=O)c1ccc(O)cc1`, the Potency result is “inactive”.

Take `Cc1cscn1`: the Potency entry is “inactive”.

For the compound `C[C@H]1O[C@@H](O[C@H]2CC[C@@]3(C)[C@H](CC[C@@H]4[C@@H]3C[C@@H](O)[C@]3(C)[C@@H](C5=CC(=O)OC5)CC[C@]43O)C2)C[C@H](O)[C@@H]1O[C@H]1C[C@H](O)[C@H](O[C@H]2C[C@H](O)[C@H](O[C@@H]3O[C@H](CO)[C@@H](O)[C@H](O)[C@H]3O)[C@@H](C)O2)[C@@H](C)O1`, the Potency result was “inactive”. Take `CCNS(=O)(=O)c1ccc(C)cc1`: the Potency entry was “inactive”. Still for that read-out and setting: the same measure for `CC(CO)CO`: “inactive”; for `CC/C=C\CC/C=C/CO`: “inactive”; for `CCCCCCOC(=O)CC(CC(=O)OCCCCCC)(OC(=O)CCC)C(=O)OCCCCCC`: “inactive”. In the case of `CSc1nc(NC2CC2)nc(NC(C)(C)C)n1`, the Potency entry was “inactive”. In the case of `C/C=C1\C(=O)C[C@H]2[C@@H]3CCC4=CC(=O)CC[C@]4(C)[C@H]3CC[C@]12C`, the Potency result is “inactive”. Take `CCOc1ccc2ccccc2c1C(=O)N[C@@H]1C(=O)N2[C@@H]1SC(C)(C)[C@@H]2C(=O)O`: the Potency entry is “inactive”.

In the case of `Cc1c(C)c([N+](=O)[O-])c(C(C)(C)C)c([N+](=O)[O-])c1C`, the Potency result is “inactive”. `Cc1cc2c(cc1C(F)(F)F)N(C(=O)Nc1ccc(Oc3cccnc3C)nc1)CC2`: the Potency result was “inactive”.

As to `Cc1nccn1CC1CCc2c(c3ccccc3n2C)C1=O` (centres undefined), the Potency entry was “inactive”.

For the compound `O=C(OCC(COC(=O)c1cccnc1)(COC(=O)c1cccnc1)COC(=O)c1cccnc1)c1cccnc1`, the Potency result was “inactive”. As to `CCCCCCCOC(=O)c1ccccc1C(=O)OCCCCCCC`, the Potency result was “inactive”. In the case of `CCC(C)OC(C)CC` (centres undefined), the Potency result was “inactive”. Same read-out and setting: the same measure for `NCCCCCCNCCCCCCN`: “inactive”. Consider `NC(=O)NS(=O)(=O)c1ccc(Cl)cc1`, for which the Potency result was “inactive”. Regarding `CN(C)CCOCCN(C)CCO`, the Potency result is “inactive”. With `CCNC(=O)C1CC(C)CCC1C(C)C` (centres undefined), the Potency entry was “inactive”. Same read-out and setting: the same measure for `C=C(C)C(=O)NCCCN(C)C`: “inactive”; for `O=c1[nH]c(=O)n([C@H]2C[C@H](O)[C@@H](CO)O2)cc1I`: “inactive”.
